Screens (PubChem BioAssay)
The list is not random: actives were taken first. Their share in the collection is about 3.2%.
GALK inhibitor – galactokinase (human) inhibition; P51570; Purified GALK, Kinase-Glo residual ATP luminescence; Potency, µM (top dose mostly 57.5 µM), inactives show top-dose activity change, negative = inhibition, actives largely listed as inhibitors; hit rate 0.007% among 270,000; note: potency is the fitted concentration of half-maximal effect
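Compounds were pin-transferred into ATP buffer (35 uM final), then GALK plus galactose (5 nM, 100 uM final) was added. After 1 h at room temperature, Kinase-Glo Plus was added and luminescence read after 10 min.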
USP1-UAF1 inh – USP1/UAF1 (human) deubiquitinase inhibition. O94782. recombinant USP1/UAF1, Ub-Rhodamine cleavage fluorescence. Potency, µM (highest dose often 57.1 µM), without a hit: at the top dose activity change, negative = inhibition, actives largely listed as inhibitors. hit rate 0.23% among 390,000. AID 743255; note: potency is the fitted concentration of half-maximal effect; nearly all actives have a fitted effect of over 60% in size
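USP1/UAF1 complex at 1 nM was preincubated with compound for 15 min at room temperature, then Ub-Rho substrate (150nM final) was added. Fluorescence (480/540 nm) was read kinetically, 6 reads every 60 seconds.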
VDR inhibitor – inhibitors of human vitamin D receptor; AID 504847; hit rate 0.93% among 400,000; Potency, µM, for the others: max response, negative = inhibition, usual class: inhibitors; VDR-SRC2-3 peptide fluorescence polarization, 2 h; note: potency is the fitted concentration of half-maximal effect
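The screen uses fluorescence polarization to detect compounds that interfere with recruitment of the SRC2-3 coactivator peptide to VDR; plates are read after 2 h at room temperature.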
Coupling enz – counter-screen for Giardia aldolase inhibitors: coupling enzyme system; activity change, negative = inhibition, % at 58.2 µM, hits read low; coupling enzyme system counterscreen, AmpLite Red fluorescence; hit rate 0.67% among 290,000; AID 2472; in the data active = activity change below about -30%
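Compounds tested against the coupling enzymes alone at 57.5 uM final; readout was AmpLite Red fluorescence (525/598 nm) after 20 min at RT.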
USP2a block – blocks human ubiquitin-specific protease USP2a. USP2 core, Ub-CHOP2 coupled fluorogenic reporter, 485/531. O75604. hit rate 0.01% among 330,000. AID 463254. Potency, µM (doses to about 38.3 µM), for inactives: top-dose activity change, negative = inhibition, actives largely listed as inhibitors;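 note: potency is the fitted concentration of half-maximal effect; plate controls were DMSO wells for no effect and full inhibition by NEM control for full effect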
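Deubiquitinase activity read as fluorescence (485/531 nm) after Ub-CHOP2 cleavage activates the enterokinase reporter on its substrate; USP2 core 10nM, Ub-CHOP2 and substrate 25nM each, 30min compound preincubation then 60min RT; data normalized to NEM, curves fitted.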
PLK1 PBD inh – blocks phosphopeptide binding to human PLK1 polo-box domain | Potency, µM, without a hit: max response, negative = inhibition, hits mostly inhibitors | hit rate 2.8% among 360,000 | P53350 | AID 720504 | Plk1 PBD binding of FITC phosphopeptide, fluorescence polarization; note: potency is the fitted concentration of half-maximal effect; series mostly up to about 57 µM; nearly all actives have a fitted effect of over 65% in size
Target sequence (P53350 whole entry, looked up, the tested form may be a part): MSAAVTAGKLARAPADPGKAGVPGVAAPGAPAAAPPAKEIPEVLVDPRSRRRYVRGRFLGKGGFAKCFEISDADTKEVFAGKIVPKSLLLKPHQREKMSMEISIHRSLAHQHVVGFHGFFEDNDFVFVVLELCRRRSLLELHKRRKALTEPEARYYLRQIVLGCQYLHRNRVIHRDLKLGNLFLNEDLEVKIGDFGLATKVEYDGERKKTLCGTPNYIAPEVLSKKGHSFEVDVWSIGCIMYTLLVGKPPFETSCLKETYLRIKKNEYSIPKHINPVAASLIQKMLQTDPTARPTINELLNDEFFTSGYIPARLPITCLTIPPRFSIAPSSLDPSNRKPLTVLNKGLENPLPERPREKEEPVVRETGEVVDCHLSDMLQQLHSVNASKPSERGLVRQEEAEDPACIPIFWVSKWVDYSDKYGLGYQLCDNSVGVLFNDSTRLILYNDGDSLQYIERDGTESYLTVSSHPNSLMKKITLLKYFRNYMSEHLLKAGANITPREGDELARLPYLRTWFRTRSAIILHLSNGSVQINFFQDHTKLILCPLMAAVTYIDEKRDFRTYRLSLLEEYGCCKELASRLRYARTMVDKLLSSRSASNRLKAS
Numbers without * were called inactive; i = inactive; ? = inconclusive; / = no result shown. Unless noted, calls come from the whole dose curve; as a rule, active = well fitted curve in the direction sought with a large enough effect; inconclusive = small, poorly fitted or top-dose-only effect, or another doubt; inactive = no such curve, though single readings can be large; an effect the other way counts as inactive or inconclusive. Unless noted, % is set by controls: 0 for no effect and ±100 for the full control effect.

SMILES | GALK inhibitor | USP1-UAF1 inh | VDR inhibitor | Coupling enz | USP2a block | PLK1 PBD inh
Cc1ccc(CS(=O)(=O)Cc2ccc(C(=O)NCCc3ccccc3)o2)cc1 | 4.0% | -15.8% | 0.0% | / | 1.5% | -8.7%
O=C(CSc1ccccn1)N1CCCC(Nc2ccccc2)C1 (stereo unspecified) | / | -25.5% | -1.4% | 0.4 | 1.1% | ?
Cn1cccc1Cc1nnc(SCC(=O)NCC2CCCO2)n1C (stereo unspecified) | 1.4% | -23.7% | -12.0% | -0.2 | -2.9% | 23.8µM*
CCN(CC)S(=O)(=O)c1cccc(C(=O)Nc2ccc(S(=O)(=O)NC3=NCCCCC3)cc2)c1 | / | -5.1% | -23.4% | / | -1.7% | -7.5%
COc1ccccc1NC(=O)c1ccc(NC(=O)COC(=O)C2(C)CC2(Cl)Cl)cc1 (stereo unspecified) | -0.3% | -7.2% | -13.6% | -0.7 | 2.1% | 21.2µM*
Cc1cc2ncc(-c3ccccc3)nc2cc1C | -0.4% | -17.5% | 3.6% | -0.3 | 5.5% | -4.6%
CCN(CC)C(=O)CSc1nc(C)cc(C)c1C#N | -3.6% | -9.9% | -2.9% | 0.4 | 1.1% | ?
COc1ccc(-c2c(C)oc3c(CN4CCOCC4)c(O)ccc3c2=O)cc1OC | -0.3% | -3.8% | 4.6% | 1.7 | -1.0% | -6.6%
Clc1cc(Br)ccc1OCCOCCOc1cccc2cccnc12 | -3.6% | -7.3% | -9.3% | 5.5 | -10.0% | 4.3%
O=[N+]([O-])c1ccccc1S(=O)(=O)NC1CCCCCCC1 | 0.4% | -8.2% | 12.4% | 1.1 | -0.8% | -7.6%
COCCNc1nc(C)c(C(C)=O)s1 | -2.4% | -17.2% | ? | 2.6 | 13.2% | -10.1%
O=C(CSc1nnc(-c2cccc(S(=O)(=O)N3CCCC3)c2)n1-c1ccccc1)Nc1ccc(C(=O)O)cc1 | 3.7% | -1.1% | 0.1% | -2.0 | 1.7% | 75.2µM*
Cn1nc([N+](=O)[O-])nc1Oc1ccccc1F | 6.4% | -19.8% | -25.3% | -3.9 | 2.6% | 23.8µM*
O=C1CC(c2ccccc2)CC(O)=C1C=Nc1ccccc1O (stereo unspecified) | -1.8% | -15.0% | 5.2% | 1.0 | 0.1% | 1.2%
CC(=O)Nc1ccc(SCC(=O)Nc2cc(C)on2)cc1 | -2.1% | -22.3% | -21.8% | 2.3 | -4.9% | 23.8µM*
O=C(CN(C1CCCCC1)S(=O)(=O)c1ccc(F)cc1)NCC1CCCO1 (stereo unspecified) | / | -18.7% | ? | / | / | 29.9µM*
CC12CCC(C)(c3nc4ccccc4nc31)C2(C)C | 0.6% | -5.6% | 0.8% | -0.9 | 1.0% | 29.9µM*
O=C(Cc1cc(C(=O)O)c2ccccc2n1)Nc1ccccc1 | 0.5% | -9.2% | 4.2% | 3.5 | -3.9% | -20.2%
CN(C)S(=O)(=O)c1ccc(NC(=S)NC(=O)Cc2ccccc2)cc1 | -1.8% | -18.4% | ? | -2.4 | -3.3% | -16.3%
O=C(Oc1ccc(Cl)c2cccnc12)c1cccc([N+](=O)[O-])c1 | 0.4% | -11.1% | -14.8% | -12.6 | 3.1% | 1.3%
Cc1ccc(OCCOCCOc2cccc3cccnc23)c(Br)c1 | / | -15.0% | i | -0.7 | 0.2% | 26.7µM*
Cc1cc2oc(C(=O)NCCc3ccc(S(N)(=O)=O)cc3)cc(=O)c2cc1C | -2.2% | -24.1% | ? | 1.4 | 0.9% | 26.7µM*
COc1ccccc1NC(C)=O | 1.9% | 4.2% | -3.4% | 0.4 | 1.0% | -13.5%
COC(=O)c1ccccc1NC(=O)CCCCCn1nnc2ccccc2c1=O | 6.8% | -22.1% | -5.7% | 0.8 | 2.6% | -9.2%
CN1C(=O)/C(=C2\SC(=S)N(CC3CCCO3)C2=O)c2ccccc21 (stereo unspecified) | 0.6% | / | / | -0.2 | 3.9% | /
Cc1cc(=O)oc2cc(OCC(=O)N3CCCC3)ccc12 | / | -4.5% | -19.1% | / | -6.3% | -22.1%
CC1(C)Cc2c(sc(NC(=O)C(=O)N3CCCC3)c2C(=O)O)CO1 | 6.0% | -11.4% | 1.5% | / | -1.2% | 0.3%
CC(=O)Nc1ccc(NC(=O)c2ccccc2Br)cc1 | / | / | / | / | / | -6.2%
